Measured values from PubChem BioAssay (Tox21).
“And” between values parts separate entries of the source, which are not always exact repeats. Equal values may be shown once. Results filed as inconclusive are left out. More than one record can exist for a structure, and the calls need not agree. The source made the active and inactive calls. Unless noted, calls come from the whole dose curve.

Key:
[1] = Nuclear factor erythroid 2-related factor 2/antioxidant responsive element (Nrf2/ARE) small molecule agonists: qHTS cell viability counter screen in human keratinocytes (AID 1919968; active = well fitted curve in the direction sought with a large enough effect in the repeat runs; an effect the other way counts as inactive or inconclusive; note: nearly all actives have a fitted effect of over 55% in size)
Method in brief: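 CellTiter-Fluor fluorescence, read 1 h after reagent, gave viability in the same wells as the ARE-luciferase assay. KeratinoSens cells (1,500/well) had 23 h compound exposure at 37 C/5% CO2 following 5 h plating.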

[2] = Nuclear factor erythroid 2-related factor 2/antioxidant responsive element (Nrf2/ARE) small molecule agonists: luciferase reporter gene qHTS assay in human keratinocytes (AID 1919969); note: nearly all actives have a fitted effect of over 35% in size; note: potency is the fitted concentration of half-maximal effect
[3] = target: Gonadotropin-releasing hormone receptor (Homo sapiens) (UniProt P30968); assay: Human gonadotropin-releasing hormone receptor (GnRHR) small molecule agonists, calcium flux assay in GnRHR-HEK293 cells (AID 1920063); note: nearly all actives have a fitted effect of over 35% in size
Method in brief: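 Agonist mode: compounds at 15 concentrations, in triplicate, went onto calcium dye-loaded GnRHR-HEK293 cells. Intracellular calcium was then followed as 480/540 nm fluorescence at 1 s intervals over 3 min.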

[4] = target: KiSS-1 receptor (Homo sapiens) (UniProt Q969F8); assay: Human kisspeptin (KISS1R) small molecule agonists, calcium flux assay in KISS1R-HEK293 cells (AID 1920064; active = well fitted curve in the direction sought with a large enough effect in the repeat runs; an effect the other way counts as inactive or inconclusive)
Method in brief: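 Agonist mode: intracellular calcium rise tracked at 1 s intervals over 3 min (480/540 nm) immediately after compound addition to dye-loaded KISS1R-HEK293 stable cells. Each compound tested at 15 concentrations in triplicate.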

[5] = G protein-coupled receptor (GPCR) small molecule agonists, calcium flux assay: HEK293 wild type cell line counter screen (AID 1920065)
Method in brief: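 Calcium flux counter screen: compound added in agonist mode at 15 concentrations in triplicate to dye-loaded parental HEK293 cells. Fluorescence (480/540) read kinetically for 3 min; ATP served as positive control.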

[6] = p53 small molecule agonists, cell-based qHTS assay with human liver microsomes (AID 1963577);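 note: p53 response element beta-lactamase reporter cells with liver microsomes plus NADPH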
Method in brief: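 Steps: plate p53RE-bla cells, incubate 5 h at 37 C; add compound in DMSO; add microsomes (0.5 mg/mL final) and NADPH (0.5 mg/mL final); incubate 16 h at 37 C; add LiveBLAzer, 2 h RT; read fluorescence.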

[7] = p53 small molecule agonists, cell-based qHTS assay with rat liver microsomes (AID 1963578)
Method in brief: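 Metabolic activation is supplied by rat liver microsomes with NADPH (each 0.5 mg/mL final). p53RE-bla cells incubate with compound 16 h at 37 C; reporter activity is measured by LiveBLAzer fluorescence.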

[8] = p53 small molecule agonists, cell-based qHTS assay with human liver microsomes: qHTS cell viability counter screen (AID 1963579); note: nearly all actives have a fitted effect of over 45% in size
Method in brief: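 After the 460/530 nm beta-lactamase read, CellTiter-Glo was added to the same wells and luminescence measured after 30 min at room temperature, giving viability of p53RE-bla cells treated 16 h with compounds plus microsomes and NADPH.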

[9] = p53 small molecule agonists, cell-based qHTS assay: qHTS cell viability counter screen (AID 1963581); note: nearly all actives have a fitted effect of over 45% in size
Method in brief: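 Counter screen read by CellTiter-Glo luminescence (ATP content, 30 min at room temperature), run in the same wells as the beta-lactamase reporter read. HCT-116 p53RE-bla cells saw compounds for 16 h at 37 C.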

[10] = p53 small molecule agonists, cell-based qHTS assay (AID 1963582; active = well fitted activation curve with a large enough effect in the signal ratio in the repeat runs, not every such curve was filed as active; the % refers to the signal ratio)
Method in brief: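 Read-out is beta-lactamase FRET fluorescence after 2 h at room temperature with LiveBLAzer B/G substrate. p53 response element-bla cells were treated 16 h at 37 C with compounds in DMSO, added 5 h after seeding.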

[11] = target: 5-hydroxytryptamine receptor 2A (Homo sapiens) (UniProt P28223); assay: 5-hydroxytryptamine receptor 2A (HTR2A) small molecule antagonists, cell-based qHTS assay (AID 1963586); note: nearly all actives have a fitted effect of over 45% in size
Method in brief: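 CHO cells stably expressing human HTR2A were plated for 18 h at 37 C, then loaded with calcium dye for 1 h. Compounds were preincubated 5 min at room temperature before DOI (4 nM solution) was added. Kinetic fluorescence was read for 3 min.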

[12] = target: 5-hydroxytryptamine receptor 2A (Homo sapiens) (UniProt P28223); assay: 5-hydroxytryptamine receptor 2A (HTR2A) small molecule agonists, cell-based qHTS assay (AID 1963587); note: nearly all actives have a fitted effect of over 30% in size
Method in brief: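 CHO cells stably expressing human HTR2A, plated 18 h, loaded with calcium dye 1 h at 37 C. Agonist mode: compounds added and intracellular calcium fluorescence recorded kinetically for 2 min at 1 sec intervals.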

[13] = target: Muscarinic acetylcholine receptor M1 (Homo sapiens) (UniProt P11229); assay: Cholinergic receptor muscarinic 1 (CHRM1) small molecule antagonists, cell-based qHTS assay (AID 1963588); note: nearly all actives have a fitted effect of over 40% in size
Method in brief: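 Compounds were tested at 15 concentrations in three independent runs. Dye-loaded CHRM1-CHO cells were exposed 5 min at room temperature before stimulation by acetylcholine added at 50nM. Intracellular calcium was read kinetically on FDSS for 3 min.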

[14] = cAMP Responsive Elements (CRE) small molecule agonists, cell-based qHTS assay (AID 1963590)
Method in brief: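 Agonist mode: compound added to CRE-bla HEK 293T cells (2,000/well, 18 h after plating) for 3 h at 37 C/5% CO2. Reporter activity detected via FRET beta-lactamase substrate, 2 h room-temperature loading.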

[15] = cAMP Responsive Elements (CRE) small molecule antagonists, cell-based qHTS assay (AID 1963591; active = well fitted inhibition curve with a large enough effect in the signal ratio in the repeat runs, not every such curve was filed as active; the % refers to the signal ratio)
Method in brief: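 Antagonist mode: compounds are added alongside the adenylyl cyclase activator NKH477 (0.25 uM final) to CRE-bla HEK293T cells for 3 h. LiveBLAzer FRET substrate, 2 h at room temperature, reports bla expression.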

[16] = target: Beta-2 adrenergic receptor (Homo sapiens) (UniProt P07550); assay: Adrenergic beta2 receptor (ADRB2) small molecule antagonists, cell-based qHTS assay (AID 1963592); note: nearly all actives have a fitted effect of over 50% in size; note: potency is the fitted concentration of half-maximal effect
Method in brief: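 Assay format: CHO-ADRB2 cells, 18-20hr seeding at 37C/5% CO2, then compound plus 1nM isoproterenol agonist mix for 0.5hr RT. Homogeneous time-resolved fluorescence cAMP detection after 1hr, expressed as 665/615 nm ratio.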

[17] = target: Beta-2 adrenergic receptor (Homo sapiens) (UniProt P07550); assay: Adrenergic beta2 receptor (ADRB2) small molecule agonists, cell-based qHTS assay (AID 1963593);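 note: CHO cells stably overexpressing human ADRB2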
Method in brief: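 CHO cells stably over-expressing ADRB2 were plated overnight at 37C, then dosed with compounds plus a stimulation mix containing 100uM IBMX and 25uM Ro-20-1724 for 0.5hr at room temperature. cAMP was measured by HTRF competition, 1hr.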

[18] = target: D(2) dopamine receptor (Homo sapiens) (UniProt P14416); assay: Dopamine D2 receptor (DRD2) small molecule agonists, cell-based qHTS assay (AID 1963594); note: nearly all actives have a fitted effect of over 35% in size
Method in brief: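 HEK293 cells stably expressing human DRD2, pre-treated with PDE inhibitor Ro20-1724 (0.1 mM final) and compound 10 min at room temperature, then stimulated with NKH477 (200nM […]) for 30 min. cAMP read by HTRF (665/620 nm).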

[19] = target: D(2) dopamine receptor (Homo sapiens) (UniProt P14416); assay: Dopamine D2 receptor (DRD2) small molecule antagonists, cell-based qHTS assay (AID 1963595; active = well fitted inhibition curve with a large enough effect in the signal ratio in the repeat runs, with a control signal flat; the % refers to the signal ratio)
Method in brief: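 HEK293 cells stably expressing DRD2 were preincubated with 0.1 mM Ro20-1724, then with compound for 10 min at room temperature. Cells were stimulated with 200 nM NKH477 plus 12 nM quinpirole for 30 min, and cAMP was read by HTRF.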

[20] = p53 small molecule agonists, cell-based qHTS assay with rat liver microsomes: qHTS cell viability counter screen (AID 1963580); note: nearly all actives have a fitted effect of over 45% in size
Method in brief: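 After the beta-lactamase ratio was read, CellTiter-Glo was added to the same wells and luminescence measured at 30 min; cells had been treated 16 h at 37 C with compounds, rat liver microsomes and NADPH (0.5 mg/mL final each).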

Measured: Potency

Chain of Beta-2 adrenergic receptor (Homo sapiens) (P07550 whole entry, looked up): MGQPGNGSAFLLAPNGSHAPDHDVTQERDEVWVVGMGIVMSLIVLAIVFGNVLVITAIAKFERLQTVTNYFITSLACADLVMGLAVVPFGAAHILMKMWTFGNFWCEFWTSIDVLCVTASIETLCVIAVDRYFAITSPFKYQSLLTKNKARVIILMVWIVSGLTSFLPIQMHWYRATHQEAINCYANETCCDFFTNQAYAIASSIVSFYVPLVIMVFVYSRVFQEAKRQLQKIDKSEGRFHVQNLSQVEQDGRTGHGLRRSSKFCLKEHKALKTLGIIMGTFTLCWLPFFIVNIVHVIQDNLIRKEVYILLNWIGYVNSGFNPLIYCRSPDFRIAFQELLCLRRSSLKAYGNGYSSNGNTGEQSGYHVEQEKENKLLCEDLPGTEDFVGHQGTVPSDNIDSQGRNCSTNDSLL
Chain of Muscarinic acetylcholine receptor M1 (Homo sapiens) (P11229 whole entry, looked up): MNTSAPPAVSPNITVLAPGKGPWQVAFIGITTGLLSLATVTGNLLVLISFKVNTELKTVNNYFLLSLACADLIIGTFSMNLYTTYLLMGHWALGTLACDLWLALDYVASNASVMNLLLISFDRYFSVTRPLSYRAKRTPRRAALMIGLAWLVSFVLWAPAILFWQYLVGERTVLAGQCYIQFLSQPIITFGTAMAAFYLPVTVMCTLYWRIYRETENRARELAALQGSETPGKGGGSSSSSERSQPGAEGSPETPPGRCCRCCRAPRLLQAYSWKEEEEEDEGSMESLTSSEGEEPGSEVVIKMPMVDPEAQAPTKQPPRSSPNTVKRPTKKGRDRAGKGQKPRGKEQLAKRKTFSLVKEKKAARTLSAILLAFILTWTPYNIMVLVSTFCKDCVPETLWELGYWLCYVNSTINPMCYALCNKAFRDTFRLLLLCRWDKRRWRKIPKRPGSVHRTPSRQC
Chain of 5-hydroxytryptamine receptor 2A (Homo sapiens) (P28223 whole entry, looked up): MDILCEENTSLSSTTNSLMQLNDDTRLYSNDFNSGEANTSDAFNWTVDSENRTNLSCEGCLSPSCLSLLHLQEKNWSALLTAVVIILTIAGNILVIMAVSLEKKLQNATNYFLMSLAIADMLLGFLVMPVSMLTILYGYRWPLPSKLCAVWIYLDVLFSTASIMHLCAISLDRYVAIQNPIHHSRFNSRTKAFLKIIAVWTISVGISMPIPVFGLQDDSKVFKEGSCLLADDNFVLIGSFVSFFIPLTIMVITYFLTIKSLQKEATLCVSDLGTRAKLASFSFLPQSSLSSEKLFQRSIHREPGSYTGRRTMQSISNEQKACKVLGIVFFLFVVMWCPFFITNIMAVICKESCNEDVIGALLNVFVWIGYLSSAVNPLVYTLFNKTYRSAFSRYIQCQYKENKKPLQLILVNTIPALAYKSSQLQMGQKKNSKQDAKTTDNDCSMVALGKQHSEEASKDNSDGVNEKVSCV
Chain of KiSS-1 receptor (Homo sapiens) (Q969F8 whole entry, looked up): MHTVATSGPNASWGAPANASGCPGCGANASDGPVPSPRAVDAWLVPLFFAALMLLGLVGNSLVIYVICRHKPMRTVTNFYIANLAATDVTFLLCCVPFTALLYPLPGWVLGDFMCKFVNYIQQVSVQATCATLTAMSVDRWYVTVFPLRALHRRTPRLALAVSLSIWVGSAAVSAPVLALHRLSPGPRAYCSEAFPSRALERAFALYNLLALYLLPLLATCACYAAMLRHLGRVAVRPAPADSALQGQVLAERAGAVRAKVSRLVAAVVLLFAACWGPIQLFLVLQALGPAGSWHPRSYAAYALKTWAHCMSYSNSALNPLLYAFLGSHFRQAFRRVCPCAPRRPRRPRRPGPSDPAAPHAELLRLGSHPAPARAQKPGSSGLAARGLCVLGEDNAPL
Chain of Gonadotropin-releasing hormone receptor (Homo sapiens) (P30968 whole entry, looked up): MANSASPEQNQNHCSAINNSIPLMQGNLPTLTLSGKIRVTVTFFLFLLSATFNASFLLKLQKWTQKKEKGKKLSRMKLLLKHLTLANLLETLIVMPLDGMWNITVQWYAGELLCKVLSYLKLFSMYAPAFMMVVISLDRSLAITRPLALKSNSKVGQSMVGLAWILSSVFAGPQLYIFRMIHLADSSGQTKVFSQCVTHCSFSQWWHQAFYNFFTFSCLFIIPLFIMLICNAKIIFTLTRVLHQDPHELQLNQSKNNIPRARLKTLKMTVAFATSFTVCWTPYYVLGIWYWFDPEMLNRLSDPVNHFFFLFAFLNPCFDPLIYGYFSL
Chain of D(2) dopamine receptor (Homo sapiens) (P14416 whole entry, looked up): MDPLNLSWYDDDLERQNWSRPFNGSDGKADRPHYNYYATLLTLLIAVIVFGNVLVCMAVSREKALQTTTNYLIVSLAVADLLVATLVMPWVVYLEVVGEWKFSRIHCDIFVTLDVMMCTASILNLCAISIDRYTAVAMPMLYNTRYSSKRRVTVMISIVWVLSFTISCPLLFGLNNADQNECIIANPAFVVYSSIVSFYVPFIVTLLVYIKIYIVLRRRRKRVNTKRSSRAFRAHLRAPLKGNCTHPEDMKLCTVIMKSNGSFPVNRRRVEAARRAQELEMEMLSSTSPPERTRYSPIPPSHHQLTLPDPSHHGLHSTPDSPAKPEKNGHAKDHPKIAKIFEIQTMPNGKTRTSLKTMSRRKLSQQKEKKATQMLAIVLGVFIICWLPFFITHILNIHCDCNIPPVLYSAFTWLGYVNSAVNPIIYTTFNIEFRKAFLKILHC

CCOC(=O)/C=C\C(=O)OCC
inactive: [1] | [2] | [3] | [4] | [5] | [6] | [7] | [8] | [9] | [10] | [11] | [12] | [13] | [14] | [15] | [16] | [17] | [18] | [19]

CCCCCCCCC
inactive: [1] | [2] | [3] | [4] | [5] | [6] | [7] | [8] | [9] | [10] | [11] | [12] | [13] | [14] | [15] | [16] | [18] | [19]

Nc1cccc(C(F)(F)F)c1
inactive: [1] | [2] | [3] | [4] | [5] | [6] | [7] | [8] | [9] | [10] | [11] | [12] | [14] | [15] | [18] | [19]
inactive and 54.5 µM (active): [16]

CCCN(CCC)C(=O)SCC
inactive: [1] | [2] | [3] | [4] | [5] | [6] | [7] | [8] | [9] | [10] | [11] | [12] | [13] | [14] | [15] | [17] | [18] | [19]

CC(C)(C#N)c1cc(Cn2cncn2)cc(C(C)(C)C#N)c1
inactive: [1] | [2] | [3] | [4] | [5] | [6] | [7] | [8] | [9] | [10] | [14] | [15] | [16] | [17]

CCCCCCCCCCCCO
inactive and 67.8 µM (active): [2]
inactive: [1] | [3] | [4] | [5] | [6] | [7] | [8] | [20] | [10] | [11] | [12] | [13] | [15] | [16] | [17] | [18] | [19]

Cc1cccc(Nc2cc(Cl)nc(SCC(=O)O)n2)c1C
inactive: [1] | [2] | [3] | [4] | [5] | [6] | [7] | [8] | [20] | [17] | [18] | [19]

CCCCNC(=O)NS(=O)(=O)c1ccc(C)cc1
inactive: [1] | [2] | [3] | [4] | [5] | [6] | [7] | [8] | [9] | [10] | [11] | [12] | [13] | [15] | [16] | [17] | [18] | [19]

CCOC(=O)NNc1nncc2ccccc12
inactive: [1] | [2] | [3] | [4] | [5] | [6] | [7] | [8] | [20] | [10] | [11] | [12] | [13] | [14] | [15] | [17] | [18] | [19]

Cc1ccc(C(C)C)c(O)c1
inactive: [1] | [2] | [3] | [4] | [5] | [6] | [7] | [8] | [9] | [10] | [11] | [12] | [13] | [14] | [15] | [16] | [18] | [19]

CC[Si](OC(C)=O)(OC(C)=O)OC(C)=O
inactive: [1] | [2] | [3] | [4] | [5] | [6] | [7] | [8] | [20] | [10] | [11] | [12] | [13] | [14] | [15] | [16] | [18] | [19]

CC(C)(Oc1ccc(Cl)cc1)C(=O)O
inactive: [1] | [2] | [3] | [4] | [5] | [6] | [7] | [8] | [9] | [10] | [15] | [16] | [17] | [18] | [19]

C=CCOC(=O)CC(C)C
inactive: [1] | [2] | [3] | [4] | [5] | [6] | [7] | [8] | [9] | [10] | [11] | [12] | [13] | [14] | [16] | [17] | [18] | [19]

Nc1cc(Cl)c(N)c(Cl)c1
68 µM (active) and inactive: [2]
inactive: [1] | [3] | [4] | [5] | [6] | [7] | [8] | [9] | [10] | [11] | [12] | [13] | [14] | [15] | [18] | [19]

C[C@]12CC[C@@H]3c4ccc(O)cc4CC[C@H]3[C@@H]1C[C@@H](O)[C@@H]2O
inactive: [1] | [2] | [3] | [4] | [5] | [6] | [7] | [8] | [9] | [10] | [14] | [15] | [16] | [17] | [18] | [19]

ClC1=C(Cl)C(Cl)(Cl)C(Cl)=C1Cl
inactive: [1] | [3] | [4] | [5] | [6] | [7] | [8] | [20] | [10] | [11] | [12] | [14] | [15] | [16] | [18] | [19]
inactive and 61.1 µM (active): [2]
